Experimental data from article PMC10954555.

target: Probable ATP-dependent RNA helicase DDX23 (UniProt Q9BUQ8); experiment: cross-link between two proteins; cross-linking mass spectrometry; other
Sequence (Q9BUQ8 whole entry): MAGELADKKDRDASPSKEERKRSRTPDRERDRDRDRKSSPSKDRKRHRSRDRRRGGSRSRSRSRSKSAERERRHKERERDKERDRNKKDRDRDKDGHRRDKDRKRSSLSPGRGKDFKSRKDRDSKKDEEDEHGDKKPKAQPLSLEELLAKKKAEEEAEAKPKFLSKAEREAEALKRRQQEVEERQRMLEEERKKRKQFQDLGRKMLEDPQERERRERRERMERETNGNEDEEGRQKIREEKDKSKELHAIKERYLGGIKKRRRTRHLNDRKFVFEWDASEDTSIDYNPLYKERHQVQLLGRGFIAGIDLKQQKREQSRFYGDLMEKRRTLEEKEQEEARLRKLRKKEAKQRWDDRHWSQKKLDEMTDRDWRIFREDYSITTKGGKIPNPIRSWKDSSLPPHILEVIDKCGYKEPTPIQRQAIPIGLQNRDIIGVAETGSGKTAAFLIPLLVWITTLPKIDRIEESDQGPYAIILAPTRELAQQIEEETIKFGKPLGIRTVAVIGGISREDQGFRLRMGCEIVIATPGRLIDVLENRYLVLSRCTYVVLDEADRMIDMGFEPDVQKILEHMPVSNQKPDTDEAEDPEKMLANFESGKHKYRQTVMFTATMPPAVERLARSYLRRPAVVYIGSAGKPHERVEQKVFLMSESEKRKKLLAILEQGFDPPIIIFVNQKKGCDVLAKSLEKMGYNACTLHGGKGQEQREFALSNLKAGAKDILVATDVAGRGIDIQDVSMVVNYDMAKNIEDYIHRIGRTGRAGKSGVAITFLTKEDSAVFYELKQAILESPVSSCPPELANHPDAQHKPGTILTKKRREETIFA

Row | Substance | listed as a hit
1 | U5 small nuclear ribonucleoprotein 200 kDa helicase, O75643 | yes
2 | U4/U6.U5 tri-snRNP-associated protein 1, O43290 | yes
3 | Pre-mRNA-processing factor 6, O94906 | yes
4 | 116 kDa U5 small nuclear ribonucleoprotein component, Q15029 | yes
